In PubChem BioAssay AID1159580 (chemical genetic matrix, 2015):
Among all 5,500 compounds or so, about 2,000 (36%) were called active. About 18% were inconclusive and are not listed. Rule as the data show it: active = normalized growth mostly below about 0.91 (no sharp cut-off); inconclusive = no clear call, values can overlap the other calls; inactive = mostly above about 0.92. This is one part of the list.

Assay: chemical genetic growth profiling, strain panel (AID 1159580);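 also: tested at 20 µM; growth read once vehicle control cultures reached saturation at 30 °C; 1 = growth at the plate median or of vehicle wells; lower values mean less growth of the strain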
Details: S. cerevisiae deletion strains, growth OD

Measured: normalized growth

CCCN1CCC[C@@H]2Cc3nc(N)ncc3C[C@H]21
inactive: locus YAL013W, strain DEP1, stronger effect = lower value 1.02 | locus YAL040C, strain CLN3, stronger effect = lower value 1.01 | locus YCL061C, strain MRC1 (second series), stronger effect = lower value 1.01 | locus YDR363W, strain ESC2, stronger effect = lower value 0.999 | locus YER002W, strain NOP16, stronger effect = lower value 1.02 | locus YMR307W, strain GAS1, stronger effect = lower value 0.995 | locus YNL128W, strain TEP1, stronger effect = lower value 1.01 | locus YNL175C, strain NOP13, stronger effect = lower value 1.02 | locus YNL197C, strain WHI3, stronger effect = lower value 1.01 | locus YNL224C, strain SQS1, stronger effect = lower value 1.01 | locus YNL322C, strain KRE1, stronger effect = lower value 0.999 | locus YOR083W, strain WHI5 (second series), stronger effect = lower value 1.01 | locus YPL241C, strain CIN2, stronger effect = lower value 1
